Reference: PubChem BioAssay (EPA / NIEHS)
Active and inactive are the calls of the source. Rule for the calls: active = hit-call score of the fitted dose curve at least 0.9, where 1 is the maximum; inactive = score below 0.9.

Experiments:
[1] = read-out: Vascular endothelial growth factor receptor 2 (Homo sapiens) (UniProt P35968); assay: BSK_4H_VEGFRII: BioMAP Diversity Plus: 4H Assay for Vascular endothelial growth factor receptor 2 (VEGFR2) Biomarker Activity (AID 2283031); conditions: primary human endothelial cells (HUVEC); actives raise or lower the signal
Procedure, shortened: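 Primary human umbilical vein endothelial cells in the BioMAP 4H system were dosed with test chemical, and 24 h later VEGFRII was measured by ELISA. Activity was fitted bidirectionally against DMSO as negative control and baseline.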

[2] = read-out: Human Leukocyte Antigen - DR isotype (HLADR), HLA-DRA (gene 3122); assay: BSK_BE3C_HLADR: BioMAP Diversity Plus: BE3C Assay for Human Leukocyte Antigen - DR isotype (HLADR) Biomarker Activity (AID 2283032); conditions: primary human bronchial epithelial cells; actives raise or lower the signal
Procedure, shortened: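 BioMAP BE3C format: human bronchial epithelium, 24 h compound treatment, ELISA detection of HLA-DR, with bidirectional analysis relative to DMSO.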

[3] = read-out: Vascular cell adhesion molecule 1 (VCAM1), VCAM1 (gene 7412); assay: BSK_4H_VCAM1: BioMAP Diversity Plus: 4H Assay for Vascular cell adhesion molecule 1 (VCAM1) Biomarker Activity (AID 2283033); conditions: primary human endothelial cells (HUVEC); actives raise or lower the signal
Procedure, shortened: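 In this human endothelial (HUVEC) system, biomarker ELISA was run 24 h after compound addition, and total protein in parallel wells was assessed by SRB at 560 nm; DMSO served as negative control.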

[4] = read-out: Monokine induced gamma interferon (MIG), CXCL9 (gene 4283); assay: BSK_BE3C_MIG: BioMAP Diversity Plus: BE3C Assay for Monokine induced gamma interferon (MIG) Biomarker Activity (AID 2283035); conditions: primary human bronchial epithelial cells; actives raise or lower the signal
Procedure, shortened: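 hu bronchial epithelial 1° cells, 24 h cpd; MIG by ELISA; bidirectional fit, DMSO = baseline.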

[5] = read-out: Transforming growth factor beta 1 (TGFb1), TGFB1 (gene 7040); assay: BSK_BE3C_TGFb1: BioMAP Diversity Plus: BE3C Assay for Transforming growth factor beta 1 (TGFb1) Biomarker Activity (AID 2283036); conditions: primary human bronchial epithelial cells; actives raise or lower the signal
Procedure, shortened: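 TGF-b1 measured via ELISA, 24 h after chemical dosing of human bronchial epithelial cells (BE3C). Overt cytotoxicity assessed in parallel by SRB (0.1%, TCA-fixed, 560 nm); analysis bidirectional relative to DMSO.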

[6] = read-out: Plasminogen activator inhibitor-1 (PAI1), SERPINE1 (gene 5054); assay: BSK_BE3C_PAI1: BioMAP Diversity Plus: BE3C Assay for Plasminogen activator inhibitor-1 (PAI1) Biomarker Activity (AID 2283037); conditions: primary human bronchial epithelial cells; actives raise or lower the signal
Procedure, shortened: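 In this multiplexed primary-cell system, bronchial epithelial cells receive test chemical and are sampled at 24 h. PAI-1 is read by ELISA, with DMSO serving as negative control for bidirectional fitting.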

[7] = read-out: urokinase plasminogen activator (uPA), PLAU (gene 5328); assay: BSK_BE3C_uPA: BioMAP Diversity Plus: BE3C Assay for urokinase plasminogen activator (uPA) Biomarker Activity (AID 2283038); conditions: primary human bronchial epithelial cells; actives raise or lower the signal
Procedure, shortened: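 Human primary bronchial epithelial cells were exposed to chemical for 24 h, then uPA levels were measured by ELISA. Responses were fitted bidirectionally against DMSO as negative control and baseline. Parallel SRB staining of total protein gauged overt cytotoxicity.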

[8] = read-out: Urokinase-type plasminogen activator receptor (uPAR), PLAUR (gene 5329); assay: BSK_BE3C_uPAR: BioMAP Diversity Plus: BE3C Assay for Urokinase-type plasminogen activator receptor (uPAR) Biomarker Activity (AID 2283039); conditions: primary human bronchial epithelial cells; actives raise or lower the signal
Procedure, shortened: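 Chemically treated human bronchial epithelial cells (lung primary) are assayed for uPAR by ELISA after 24 h, with data fitted in both directions using DMSO as negative control.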

[9] = read-out: Interleukin-6 (IL6), IL6 (gene 3569); assay: BSK_CASM3C_IL6: BioMAP Diversity Plus: CASM3C Assay for Interleukin-6 (IL6) Biomarker Activity for (AID 2283040); conditions: primary human coronary artery smooth muscle cells; actives raise or lower the signal
[10] = read-out: Interferon-gamma inducible Protein 10 (IP10), CXCL10 (gene 3627); assay: BSK_BE3C_IP10: BioMAP Diversity Plus: BE3C Assay for Interferon-gamma inducible Protein 10 (IP10) Biomarker Activity (AID 2283034); conditions: primary human bronchial epithelial cells; actives raise or lower the signal
Procedure, shortened: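 BE3C cells (human bronchial epithelial, primary); 24 h exposure; ELISA for IP-10; DMSO-referenced bidirectional fit.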

Measured: AC50

COCC(C)OCC(C)OCC(C)O (centres undefined)
not listed: [10]
inactive: all other assays above

CCCCCCCCCC(=O)O
not listed: [7] | [10]
inactive: all other assays above

O=C=NCCCCCCN=C=O
not listed: [1] | [10]
inactive: all other assays above

Cc1cn([C@H]2C[C@H](N=[N+]=[N-])[C@@H](CO)O2)c(=O)[nH]c1=O
not listed: [1] | [10]
inactive: all other assays above

CN1C(=O)CC[C@H]1c1cccnc1
not listed: [1] | [7]
inactive: all other assays above

CCCC(=O)OCCC(C)C
not listed: [1] | [7] | [10]
inactive: all other assays above

Clc1ccccc1C(c1ccccc1)(c1ccccc1)n1ccnc1
active: [2] 8.22 µM | [3] 33.5 µM | [10] 10.7 µM | [4] 9.5 µM | [5] 6.45 µM | [6] 7.59 µM | [8] 9.68 µM | [9] 31.9 µM

Cc1cc(F)ccc1-c1cc(N2CC[C@@H](O)[C@H]2CO)ncc1N(C)C(=O)C(C)(C)c1cc(C(F)(F)F)cc(C(F)(F)F)c1
active: [2] 12.8 µM | [3] 11.2 µM | [4] 13.9 µM | [5] 11.5 µM | [6] 13 µM | [7] 14.8 µM | [8] 14 µM | [9] 16.3 µM

CCCCCCCC[Si](OCC)(OCC)OCC
active: [3] 21.6 µM
not listed: [1] | [7] | [10]
inactive: all other assays above

O=C(O)Cn1c(=O)n(Cc2ccc(Br)cc2F)c(=O)c2ccc(Cl)cc21
not listed: [1] | [7] | [10]
inactive: all other assays above

CC(=O)N1CCN(c2ccc(OC[C@H]3CO[C@](Cn4ccnc4)(c4ccc(Cl)cc4Cl)O3)cc2)CC1
active: [2] 33.3 µM | [3] 33.6 µM
inactive: [4] | [5] | [6] | [8] | [9]

CC(O)CC(C)(C)O (centres undefined)
not listed: [1]
inactive: all other assays above

CCCCOC(=O)c1ccc(O)cc1
not listed: [1] | [7]
inactive: all other assays above

CCN(Cc1cccnc1)C(=O)c1cccc(Cl)c1[C@]1(C)C(=O)N(Cc2ccc(OC)cc2OC)c2ccc(Cl)cc21
active: [6] 3.79 µM | [7] 5.67 µM | [8] 6.94 µM | [9] 12.3 µM
inactive: [2] | [3] | [4] | [5]

O=C(O)c1ccccc1C(=O)OCc1ccccc1
not listed: [1] | [10]
inactive: all other assays above

c1ccc2n[nH]nc2c1
not listed: [1] | [7]
inactive: all other assays above

CN(C)C(=O)C1(N2CCCCC2)CCN(CC[C@@]2(c3ccc(Cl)c(Cl)c3)CN(C(=O)c3ccccc3)CCO2)CC1
active: [2] 14.4 µM | [3] 30.8 µM | [4] 31.2 µM | [5] 32.3 µM | [6] 24.4 µM | [8] 12 µM | [9] 31.2 µM

CC1=CC(=O)/C(=C(/C)O)C(=O)O1
not listed: [1]
inactive: all other assays above

O=c1ccc2ccccc2o1
not listed: [1] | [7] | [10]
inactive: all other assays above

CC[C@H](NC(=O)c1cc(F)ccc1NS(=O)(=O)c1cccc2cccnc12)c1ccccc1
not listed: [1] | [7] | [10]
inactive: all other assays above

CCCCOC(=O)CC(CC(=O)OCCCC)(OC(C)=O)C(=O)OCCCC
active: [2] 20 µM
not listed: [1] | [7]
inactive: all other assays above

CCCCCCCCOc1ccc(C(=O)c2ccccc2)c(O)c1
not listed: [1]
inactive: all other assays above

O=C(O)Cc1cc(I)c(Oc2ccc(O)c(I)c2)c(I)c1
inactive: [5]
active: [2] 17.6 µM | [3] 18.7 µM | [10] 10.3 µM | [4] 33.9 µM | [6] 15.2 µM | [8] 32.8 µM | [9] 29.6 µM

COc1cc(C(=O)NC2CCN(C)CC2)ccc1Nc1ncc2c(n1)N(C1CCCC1)CC(F)(F)C(=O)N2C
active: [2] 21.9 µM | [3] 7.23 µM | [10] 35.5 µM | [4] 31.8 µM | [5] 18.5 µM | [6] 18.6 µM | [8] 5.34 µM | [9] 8.51 µM

O=C(O)c1ccccc1-n1cc(C(=O)O)c(=O)c2cc(Nc3c(F)cc(F)cc3Cl)c(Cl)cc21
not listed: [1] | [7]
inactive: all other assays above

O=c1c(-c2ccc(O)cc2)coc2cc(O)cc(O)c12
active: [3] 20 µM | [9] 11.1 µM
not listed: [1] | [10]
inactive: all other assays above

CCCCCCCCCCCCO
inactive: [2] | [4] | [6] | [8]
active: [3] 30.5 µM | [5] 30.1 µM | [9] 30.7 µM

CC[C@@H]1C[C@H](N(Cc2cc(C(F)(F)F)cc(C(F)(F)F)c2)C(C)=O)c2cc(C(F)(F)F)ccc2N1C(=O)OC(C)C
not listed: [1] | [7]
inactive: all other assays above

CC1(C)NC(=O)N(c2ccc([N+](=O)[O-])c(C(F)(F)F)c2)C1=O
not listed: [1]
inactive: all other assays above

CN(C[C@@H](CC[N+]12CCC(C3CCCCC3)(CC1)CC2)c1ccc(Cl)c(Cl)c1)C(=O)c1cc(C(F)(F)F)cc(C(F)(F)F)c1
active: [2] 12.6 µM | [3] 32 µM | [4] 29.6 µM | [5] 17.5 µM | [6] 12.5 µM | [7] 16.6 µM | [8] 13.6 µM | [9] 15.9 µM

OCCO
not listed: [1] | [10]
inactive: all other assays above

C[C@]12CC[C@@H]3c4ccc(O)cc4CC[C@H]3[C@@H]1CC[C@H]2O
not listed: [1] | [7] | [10]
inactive: all other assays above

CCN(Cc1cccc(S(=O)(=O)O)c1)c1ccc(C(=C2C=CC(=[N+](CC)Cc3cccc(S(=O)(=O)O)c3)C=C2)c2ccccc2S(=O)(=O)[O-])cc1
not listed: [1] | [7]
inactive: all other assays above

c1ccc(C[n+]2cccc3ccccc32)cc1
not listed: [1] | [7] | [10]
inactive: all other assays above

O=C1O[C@H]([C@@H](O)CO)C(O)=C1O
not listed: [1] | [7]
inactive: all other assays above

Cc1cc2c(cc1C(F)(F)F)N(C(=O)Nc1ccc(Oc3cccnc3C)nc1)CC2
active: [2] 5.03 µM | [7] 11.7 µM
not listed: [1] | [10]
inactive: all other assays above

CO[C@H]1/C=C/O[C@@]2(C)Oc3c(C)c(O)c4c(O)c(c(/C=N/N5CCN(C)CC5)c(O)c4c3C2=O)NC(=O)/C(C)=C\C=C\[C@H](C)[C@H](O)[C@@H](C)[C@@H](O)[C@@H](C)[C@H](OC(C)=O)[C@@H]1C
not listed: [1] | [7]
inactive: all other assays above

c1ccc2ccccc2c1
not listed: [1] | [7] | [10]
inactive: all other assays above

Cc1ncc(CO)c(CO)c1O
not listed: [1] | [10]
inactive: all other assays above

CCCCCc1ccc(N)cc1
active: [8] 5.56 µM
not listed: [1] | [10]
inactive: all other assays above
